p53ts 39C tox = cytotoxicity in p53ts cells at nonpermissive temperature; H1299-p53A138V viability at 39C, ATP luminescence, 24 h; Potency, µM (highest dose often 46.1 µM), hits mostly cytotoxic; actives 1.5% (n = 130,000); also: nearly all actives have a fitted effect of over 55% in size
HPGD inh = blocks human HPGD enzyme activity; P15428; purified HPGD, NADH fluorescence kinetic, PGE2 substrate; Potency, µM, actives largely listed as inhibitors; actives 4.3% (n = 150,000); AID 894; active = well fitted inhibition curve with a large enough effect, not every such curve was filed as active; inconclusive = small, poorly fitted or top-dose-only effect, or another doubt; inactive = no such curve, though single readings can be large or run the other way
Target sequence (P15428 whole entry, looked up): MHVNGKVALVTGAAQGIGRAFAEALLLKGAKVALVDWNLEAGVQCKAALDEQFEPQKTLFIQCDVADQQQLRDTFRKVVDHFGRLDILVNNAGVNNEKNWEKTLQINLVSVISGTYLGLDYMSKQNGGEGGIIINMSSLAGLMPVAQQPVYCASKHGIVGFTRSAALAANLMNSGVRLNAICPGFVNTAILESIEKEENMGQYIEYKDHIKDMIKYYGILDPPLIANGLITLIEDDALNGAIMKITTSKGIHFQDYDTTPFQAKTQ
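20 nM HPGD preincubated 15 min at room temperature with compound in 50 mM Tris-HCl pH 8, 0.01% Tween 20. Started with 1 mM NAD+ and 30 uM prostaglandin E2; NADH fluorescence (360/450 nm) read 5 times over 30-s intervals, last minus first.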
12-hLO inh = blocks human 12-lipoxygenase activity; P18054; purified 12-hLO, xylenol orange hydroperoxide absorbance; Potency, µM (highest dose often 57.1 µM), hits mostly inhibitors; actives 0.12% (n = 150,000); AID 1452; also: nearly all actives have a fitted effect of over 55% in size
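Hydroperoxide formation by human 12-lipoxygenase from 40 uM arachidonic acid was followed colorimetrically via ferric-xylenol orange complex, using the 573/405 nm absorbance ratio. Enzyme concentration was 150 nM, with 30 min reaction at room temperature.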
p53ts 32C tox = cytotoxicity in p53ts cells at permissive temperature | AID 924 | Potency, µM (highest dose often 46.1 µM), usual class: cytotoxic | actives 0.93% (n = 130,000) | H1299-p53A138V at 32C, ATP luminescence viability, 24 h; also: nearly all actives have a fitted effect of over 55% in size
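H1299-p53 A138V cells (temperature-sensitive p53) exposed 24 h to up to 46 uM compound at 32C, where p53 is wild-type in conformation. Viability read as ATP luminescence and normalised to DMSO and 100 uM tamoxifen. AC50 fitted with the Hill equation.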
A number is an active result; [ ] = dose if it differs, or a comment. Shown are actives, neighbours in structure and some others; about 4.4% of the full set was active somewhere. Unless noted, calls follow the shape of the dose curve; as a rule, active = well fitted curve in the direction sought with a large enough effect; inconclusive = small, poorly fitted or top-dose-only effect, or another doubt; inactive = no such curve, though single readings can be large; an effect the other way counts as inactive or inconclusive.

COc1cccc(=O)c2c(C)n(-c3cc(C)cc(C)c3)c(C)c12 was read as HPGD inh 28µM and 12-hLO inh inactive.
Cc1oc2ncn(CC(C)C)c(=O)c2c1C(=O)NCCCN1CCC(C)CC1 was read as p53ts 39C tox inactive and p53ts 32C tox inactive.
For CCN(CC)C(=O)c1sc(NC(=O)c2cc(-c3ccc(C)s3)nc3ccccc23)c(C(=O)OC)c1C the results were HPGD inh inconclusive and 12-hLO inh inactive.
Screening CCc1ccc(/C=C/C(=O)c2cc(Br)ccc(=O)c2O)cc1 returned HPGD inh 16µM and 12-hLO inh inconclusive.
For O=[N+]([O-])c1cc2c(cc1/C=N/n1c(-c3ccccn3)n[nH]c1=S)OCO2 the results were HPGD inh inconclusive and 12-hLO inh inactive.
For CCS(=O)(=O)c1ncc(Cl)c(C(=O)Nc2ccc(S(=O)(=O)N(C)c3ccccc3)cc2)n1 the results were p53ts 39C tox 3.16µM and p53ts 32C tox inconclusive.
CCOc1ccc(NC(=O)Cn2c(=O)cc(C)c3c(C)nn(-c4cccc(Cl)c4C)c32)cc1 was read as p53ts 39C tox inactive and p53ts 32C tox inactive.
`CC(=O)c1cccc(NC(=S)NC(=O)CC(C)(C)C)c1` gave HPGD inh 16µM and 12-hLO inh inactive.
`COC(=O)c1cc(-c2ccccc2)sc1N` gave HPGD inh 28.2µM and 12-hLO inh inactive.
For Cc1sc2ncnc(N3CCC(C)CC3)c2c1C the results were p53ts 39C tox inactive, HPGD inh 22µM, 12-hLO inh inactive and p53ts 32C tox inactive.
For C=Cc1ccc(CSc2nc(-c3ccc(OC)cc3)nc3c2Cc2c(CO)cnc(C)c2O3)cc1 the results were p53ts 39C tox inactive and p53ts 32C tox inactive.
`CC(C)Oc1ccc(CNC(=O)C2=Cc3ccccc3OC2)cc1` gave p53ts 39C tox inactive and p53ts 32C tox inactive.
CC(C)CC(C(=O)NCC1CCN(Cc2ccc(F)cc2)CC1)N1Cc2ccccc2C1=O (stereo not drawn) was read as p53ts 32C tox inactive.
CC[C@@H](C)[C@H]1O[C@]2(CC[C@@H]1C)C[C@@H]1C[C@H](C/C=C(/C)[C@H](O[C@@H]3C[C@H](OC)[C@H](O[C@@H]4C[C@H](OC)[C@@H](O)[C@H](C)O4)[C@H](C)O3)[C@@H](C)/C=C\C=C3CO[C@@H]4[C@H](O)C(C)=C[C@@H](C(=O)O1)[C@]34O)O2 (tested in a mixture with another compound) was read as p53ts 39C tox 13µM, HPGD inh inconclusive, 12-hLO inh inactive and p53ts 32C tox 13µM.
Screening Cc1ccc(CNC(=O)c2sc3nc(-c4ccc(F)cc4)ccc3c2N)cc1 returned p53ts 39C tox inconclusive and p53ts 32C tox inactive.
Screening Cc1csc(SCC(=O)NCc2cccs2)n1 returned p53ts 39C tox inactive, HPGD inh inactive, 12-hLO inh inactive and p53ts 32C tox inactive.
Screening NC(N)=N[C@@H](CCC(=O)O)C(=O)O returned HPGD inh inactive.
CN(C)/C=C1\C(=O)N(c2ccc(Cl)cc2)CS1(=O)=O was read as HPGD inh 16µM and 12-hLO inh inactive.
Screening COc1ccc(CCN2C(=O)N(c3ccc(C)cc3)C(=O)C2CC(=O)Nc2ccc(F)cc2)cc1 (stereo not drawn) returned p53ts 39C tox inactive and p53ts 32C tox inactive.
Screening Nc1cc(=O)[nH]c(=S)n1-c1cccc(C(F)(F)F)c1 returned HPGD inh inactive and 12-hLO inh inactive.
`O=C(CSc1ccccc1)NCc1ccco1` gave p53ts 39C tox inactive, HPGD inh 28µM, 12-hLO inh inactive and p53ts 32C tox inactive.
Screening O=C(Nc1nnc(SCC(=O)N2CCCCC2)s1)c1cccs1 returned p53ts 39C tox inactive, HPGD inh 14µM, 12-hLO inh inactive and p53ts 32C tox inconclusive.
For O=C(NNc1ccc([N+](=O)[O-])cc1)C1CC1c1ccccc1 (stereo not drawn) the results were HPGD inh 25.1µM and 12-hLO inh inactive.
Screening Brc1ccc(-c2nc(-c3ccncc3)no2)o1 returned p53ts 39C tox inactive, HPGD inh inactive, 12-hLO inh inactive and p53ts 32C tox inactive.
Cc1ccc(NC(=O)Cn2c(=O)n(-c3ccc(Cl)c(Cl)c3)c(=O)c3c(C)c(C)sc32)c(C)c1 was read as p53ts 39C tox inactive and p53ts 32C tox inactive.
CCCCCC(=O)Nc1sc(C)c(C)c1C#N was read as HPGD inh 25.1µM and 12-hLO inh inactive.
`O=C(NC(=S)Nc1cccc([N+](=O)[O-])c1)c1ccco1` gave HPGD inh inactive and 12-hLO inh inactive.
COc1cccc(N=Nc2c(=O)[nH]n3c(=O)c4c([nH]c23)CCC4)c1 was read as HPGD inh 14µM and 12-hLO inh inactive.
For CCN(CC)C(=O)c1sc(N)c(C(=O)OC(C)C)c1C the results were p53ts 39C tox inactive, HPGD inh 20µM, 12-hLO inh inactive and p53ts 32C tox inconclusive.
`Fc1ccc(NCc2nnc(SCc3nnc(-c4ccccc4)o3)n2Cc2ccccc2)cc1` gave p53ts 39C tox inactive, HPGD inh 28.2µM, 12-hLO inh inactive and p53ts 32C tox inactive.
Screening CCCCP(=O)(CCCC)Cc1ccccc1 returned HPGD inh inactive and 12-hLO inh inactive.
Screening CCOc1ccc(C2NC(=O)C(C#N)=C(S)N2c2ccc(OC)cc2)cc1OC (stereo not drawn) returned HPGD inh inactive and 12-hLO inh inactive.
For COc1ccc(Cl)cc1NC(=O)CCCS(=O)(=O)c1nc(-c2ccc(OC)c(OC)c2)cc(C(F)(F)F)n1 the results were p53ts 39C tox 3.2µM and p53ts 32C tox inconclusive.
For COc1ccccc1CNC(=O)c1ccc(Br)o1 the results were HPGD inh 40µM and 12-hLO inh inactive[0.00818 µM].
For COc1ccc(OC)c(N(CC(=O)Nc2cccnc2)S(=O)(=O)c2ccc(OC)c(OC)c2)c1 the results were p53ts 39C tox inactive, HPGD inh 16µM, 12-hLO inh inactive and p53ts 32C tox inactive.
Screening O=c1nc2ccccc2c2n1C[C@H](CN1CCN(c3ccccc3)CC1)N2 returned p53ts 39C tox inactive, HPGD inh inconclusive, 12-hLO inh inactive and p53ts 32C tox inactive.
`O=C(NC1CC1)c1ccc2c3c(cccc13)CC2` gave HPGD inh inconclusive and 12-hLO inh inactive.
COc1ccc(S(=O)(=O)N2CCC(C(=O)N3CCCCC3)CC2)cc1Cl was read as HPGD inh 16µM and 12-hLO inh inactive.
For CCOc1cc(/C=N/NC(=O)CSc2nncn2C)ccc1OCc1ccccc1 the results were HPGD inh inactive and 12-hLO inh inactive.
CCOc1ccc(-c2nc(Cn3c(=O)cc(-c4ccccc4)c4c(C)nn(C)c43)c(C)o2)cc1 was read as p53ts 39C tox inactive and p53ts 32C tox inactive.
`Cc1ccc(-n2c(C)cc(C(=O)CN3CCCCC3)c2C)cc1` gave HPGD inh 12.6µM and 12-hLO inh inactive.
For O=C(Nc1ccc2nc(-c3ccccc3)[nH]c2c1)c1cccs1 the results were HPGD inh inactive and 12-hLO inh inactive.
Screening O=C(N/N=C\c1ccccc1O)c1ccccc1O returned p53ts 39C tox 2µM, HPGD inh inconclusive, 12-hLO inh inactive and p53ts 32C tox 1.26µM.
Cc1ccccc1CSCCNS(C)(=O)=O was read as HPGD inh inactive and 12-hLO inh inactive.

Bioassay records deposited in PubChem by National Center for Advancing Translational Sciences (NCATS).
